Screening data (PubChem)
Compounds with a hit are over-represented: about 19% of the library has one in this group of screens.
TDP1 cell noCPT = qHTS for Inhibitors of human tyrosyl-DNA phosphodiesterase 1 (TDP1): qHTS in cells in absence of CPT; DT40 Tdp1-/- hTDP1 cells, no CPT, ATP luminescence, 48 h; Potency, µM (doses to about 46.2 µM), inactives show top-dose activity change, negative = growth inhibition, hits mostly inhibitors; 420,000 tested, 15% active; AID 686978, 2013; also: potency is read from the fitted curve at half-maximal effect; nearly all actives have a fitted effect of over 55% in size
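No-CPT arm: Tdp1-/-;hTDP1 DT40 cells (400/well) plus compounds, incubated ≥48 hr at 37 °C. Readout CellTiter-Glo luminescence.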
DT40 TDP1 CPT = growth inhibition of DT40 Tdp1-/-;hTDP1 cells with camptothecin (screen for TDP1 inhibitors); chicken DT40 Tdp1-/-;hTDP1 cells + 20 nM CPT, ATP luminescence, 48 h; Potency, µM (highest dose often 46.2 µM), inactives show at the top dose activity change, negative = growth inhibition, usual class: inhibitors; 420,000 tested, 12% active; AID 686979; also: potency is read from the fitted curve at half-maximal effect; nearly all actives have a fitted effect of over 55% in size
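Cell growth measured by CellTiter-Glo luminescence after a minimum 48 h, 37 C compound exposure with 20 nM CPT in Tdp1-knockout DT40 cells stably expressing hTDP1, seeded 400/well; qHTS titration format.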
IL-1B inflam inh = blocks inflammasome-driven IL-1 beta release; activity change, % at 57.5 µM; THP-1 LPS/ATP IL-1B secretion, AlphaLISA, 16 h; active compounds read low; AID 743279; 360,000 tested, 4.7% active; in the data active = activity change below about -50%; inconclusive = mostly about -30% to -49%
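Secreted IL-1B measured by AlphaLISA bead assay after 16 h compound exposure of THP-1 cells; compounds (final up to 57.5 uM) added 1 h before LPS (250 ng/mL) and ATP (1.25 mM) stimulation; lower signal means less secretion.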
HT1080-NT tox = kills 2HG-producing HT-1080-NT fibrosarcoma cells; AID 686970; 360,000 tested, 1.6% active; Potency, µM (highest dose often 46.1 µM), for the others: at the highest dose activity, negative = less viability, actives largely listed as cytotoxic; HT-1080-NT fibrosarcoma viability, CellTiter-Glo ATP luminescence, 48 h;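 also: NT is the 2HG producing partner of a matched IDH1 knockdown line; potency is read from the fitted curve at half-maximal effect; 0% = DMSO-treated cells and -100% = media-only wells without cells; nearly all actives have a fitted effect of over 55% in size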
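HT-1080-NT; 750 cells/well; 5% FBS RPMI; 48 h compound, 37 degrees C; CellTiter-Glo luminescence; curve fitting and curve-class assignment.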
HT1080 IDH1KD tx = HT-1080 IDH1 knockdown cell toxicity (counter line) | HT-1080 IDH1 knockdown viability, ATP luminescence, 48 h | Potency, µM (doses to about 46.1 µM), for the others: top-dose activity, negative = toxicity, actives largely listed as cytotoxic | 360,000 tested, 2% active;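 also: potency is read from the fitted curve at half-maximal effect; 0% = DMSO wells and -100% = cell-free medium wells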
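Knockdown cells (IDH1KD HT-1080) received compounds 2 h after plating at 750 cells/well and were kept 48 h at 37 °C in 5% FBS RPMI. A CellTiter-Glo luminescence read gave % activity for curve fitting.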
* hit, by the source's call; [ ] = remark or other dose. Unless noted, calls follow the shape of the dose curve; as a rule, active = well fitted curve in the direction sought with a large enough effect; inconclusive = small, poorly fitted or top-dose-only effect, or another doubt; inactive = no such curve, though single readings can be large; an effect the other way counts as inactive or inconclusive. Unless noted, % is scaled to controls: 0 for no effect and ±100 for the full control effect.

`CCC(=O)c1cn(CC(=O)Nc2ccc(C)cc2)c2ccccc12` gave TDP1 cell noCPT -2%, DT40 TDP1 CPT -3%, IL-1B inflam inh 24, HT1080-NT tox -11% and HT1080 IDH1KD tx -14%.
For O=C(Nc1ccc(COc2ccccc2)cc1)Nc1cccc(C(=O)O)c1 the results were TDP1 cell noCPT -5%, DT40 TDP1 CPT 7%, IL-1B inflam inh 3, HT1080-NT tox -10% and HT1080 IDH1KD tx 0%.
CCOC(=O)c1c(NC(=O)/C=C/C(=O)O)sc(C)c1-c1ccc(F)cc1 was read as TDP1 cell noCPT inconclusive, DT40 TDP1 CPT inconclusive, IL-1B inflam inh -101*, HT1080-NT tox 21µM* and HT1080 IDH1KD tx inconclusive.
Screening COC(=O)[C@@]12C[C@@H](CC(=O)N3CCN(C(=O)c4ccco4)CC3)C(=O)N(Cc3ccco3)C1=CCC(C)(C)C2 returned TDP1 cell noCPT inconclusive, DT40 TDP1 CPT inconclusive, IL-1B inflam inh -11, HT1080-NT tox 23% and HT1080 IDH1KD tx 3%.
Cc1cccc(-c2nc(CSCC(=O)N3CCN(c4cccc(C)c4C)CC3)c(C)o2)c1 was read as TDP1 cell noCPT inconclusive and DT40 TDP1 CPT 18µM*.
For Cc1nnc2c(N3CCN(C(=O)c4ccco4)CC3)nc3ccccc3n12 the results were TDP1 cell noCPT inconclusive, DT40 TDP1 CPT inconclusive, IL-1B inflam inh 21, HT1080-NT tox 0% and HT1080 IDH1KD tx -1%.
For COc1ccc(C(=O)c2c(-c3ccc(OC)cc3)oc3ccc(-c4cc(OC)c(OC)c(OC)c4)cc23)cc1 the results were TDP1 cell noCPT 9.2µM*, DT40 TDP1 CPT 7.3µM*, IL-1B inflam inh -11, HT1080-NT tox 8% and HT1080 IDH1KD tx 4%.
OC1(C#CCCN2CCCCC2)c2ccccc2-c2ccccc21 was read as TDP1 cell noCPT -25%, DT40 TDP1 CPT -6%, IL-1B inflam inh 2, HT1080-NT tox 0% and HT1080 IDH1KD tx -8%.
For Cc1c(C(=O)N/N=C/c2ccncc2)no[n+]1[O-] the results were TDP1 cell noCPT 4%, DT40 TDP1 CPT 2%, IL-1B inflam inh 15, HT1080-NT tox -9% and HT1080 IDH1KD tx 1%.
Screening CC(=O)N1CCC2(CC1)CN(Cc1ccc(C#N)cc1)C2 returned TDP1 cell noCPT -7% and DT40 TDP1 CPT -2%.
For CCCCn1c(NC(=O)c2ccccc2Cl)c(C#N)c2nc3ccccc3nc21 the results were TDP1 cell noCPT 26µM*, DT40 TDP1 CPT 23µM*, IL-1B inflam inh -98*, HT1080-NT tox 5.8µM* and HT1080 IDH1KD tx 9.2µM*.
`Brc1ccc(CNCCCSc2nnnn2-c2ccccc2)cc1` gave TDP1 cell noCPT 16µM* and DT40 TDP1 CPT inconclusive.
Screening CC(C)C(=O)Nc1nnc(S(=O)(=O)N2c3ccccc3CC2C)s1 (stereo unspecified) returned TDP1 cell noCPT 0%, DT40 TDP1 CPT 17%, IL-1B inflam inh 8, HT1080-NT tox 6% and HT1080 IDH1KD tx 3%.
For O=C(O)CCNC1C=CS(=O)(=O)C1 (stereo unspecified) the results were TDP1 cell noCPT 3%, DT40 TDP1 CPT -22%, IL-1B inflam inh 7, HT1080-NT tox 8% and HT1080 IDH1KD tx 1%.
Screening O=C(C[C@H]1C/C=C\C[C@@H](Cc2ccc(F)cc2)C(=O)OC[C@H]2CCCN2C1=O)N[C@@H](CO)Cc1ccccc1 returned TDP1 cell noCPT inconclusive, DT40 TDP1 CPT inconclusive, IL-1B inflam inh -16, HT1080-NT tox 0% and HT1080 IDH1KD tx -3%.
Screening COc1ccc(C(=O)NNC(=O)CSc2nnc(C)n2CC2CCCO2)cc1 (stereo unspecified) returned TDP1 cell noCPT -3%, DT40 TDP1 CPT -5%, IL-1B inflam inh 12, HT1080-NT tox 7% and HT1080 IDH1KD tx 18%.
Screening COC(=O)N1C(=O)[C@@](c2ccccc2)(C2CCCC2)N1C(=O)OC returned TDP1 cell noCPT 16µM*, DT40 TDP1 CPT 15µM*, IL-1B inflam inh -106*, HT1080-NT tox inconclusive and HT1080 IDH1KD tx -14%.
O=S1(=O)c2ccccc2OC(COCc2ccccc2)CN1C1CC1 (stereo unspecified) was read as TDP1 cell noCPT 18µM*, DT40 TDP1 CPT 18µM*, IL-1B inflam inh 18, HT1080-NT tox -6% and HT1080 IDH1KD tx -4%.
Screening CCCOc1cccc(C2C(C(=O)c3cccs3)=C(O)C(=O)N2Cc2cccnc2)c1 (stereo unspecified) returned TDP1 cell noCPT 16µM*, DT40 TDP1 CPT inconclusive, IL-1B inflam inh 57, HT1080-NT tox -16% and HT1080 IDH1KD tx inconclusive.
Screening CCOC(=O)c1c(NC(=O)C(Sc2ccccc2)c2ccccc2)sc(C(=O)N(C)C)c1C (stereo unspecified) returned TDP1 cell noCPT 16µM*, DT40 TDP1 CPT inconclusive, IL-1B inflam inh -25, HT1080-NT tox -4% and HT1080 IDH1KD tx inconclusive.
COc1cccc(NC2c3ccccc3C(=O)N2Cc2ccccc2Cl)c1 (stereo unspecified) was read as TDP1 cell noCPT inconclusive, DT40 TDP1 CPT inconclusive, IL-1B inflam inh -8, HT1080-NT tox inconclusive and HT1080 IDH1KD tx inconclusive.
Cc1ccccc1NC(=O)/C(C#N)=C/c1ccccc1C(F)(F)F was read as TDP1 cell noCPT inconclusive, DT40 TDP1 CPT -22%, IL-1B inflam inh -72*, HT1080-NT tox -4% and HT1080 IDH1KD tx -3%.
O=C(CCNC(=O)Cn1ccc2ccccc2c1=O)NCCN1CCN(c2cccc(Cl)c2)CC1 was read as TDP1 cell noCPT inconclusive, DT40 TDP1 CPT -27%, IL-1B inflam inh -17, HT1080-NT tox -11% and HT1080 IDH1KD tx -8%.
CC(=O)N1CCN(c2ccc(NC(=O)C(c3ccccc3)c3ccccc3)cc2)CC1 was read as TDP1 cell noCPT -22%, DT40 TDP1 CPT -26%, IL-1B inflam inh -58*, HT1080-NT tox -23% and HT1080 IDH1KD tx -3%.
For CCOC(=O)Nc1ccc(S(=O)(=O)N2CCC(c3nc4ccccc4[nH]3)CC2)cc1 the results were TDP1 cell noCPT inconclusive, DT40 TDP1 CPT inconclusive, IL-1B inflam inh inconclusive, HT1080-NT tox -9% and HT1080 IDH1KD tx -5%.
Cc1ccc(C2C(=O)c3ccccc3C2=O)cc1 was read as TDP1 cell noCPT -12%, DT40 TDP1 CPT 3%, IL-1B inflam inh 7, HT1080-NT tox 18% and HT1080 IDH1KD tx 9%.
For C[C@@H](CN1C2=NC[C@H](C)N2C[C@H]1Cc1ccc(O)cc1)NC(=O)CCC1CCCCC1 the results were TDP1 cell noCPT 13µM*, DT40 TDP1 CPT 12µM*, IL-1B inflam inh -17, HT1080-NT tox 1% and HT1080 IDH1KD tx -13%.
